Measurements published in PubChem BioAssay.

Assays:
[1] = target: Tumor necrosis factor receptor superfamily member 10B (Homo sapiens) (UniProt O14763); test: caspase-8 TRAIL sensitization, hit retest, confirmation, cell-based, NB7+caspase-8, with/without TRAIL, luminescence panel (AID 651596); details: NB7 neuroblastoma + caspase-8, TRAIL sensitization, luminescence viability, with TRAIL, mean of runs, at 10 µM, stronger effect = higher value
[2] = as above; details: NB7 neuroblastoma + caspase-8, without TRAIL, luminescence viability, without TRAIL, mean of runs, at 10 µM

Sequence of Tumor necrosis factor receptor superfamily member 10B (Homo sapiens) (O14763 whole entry, looked up): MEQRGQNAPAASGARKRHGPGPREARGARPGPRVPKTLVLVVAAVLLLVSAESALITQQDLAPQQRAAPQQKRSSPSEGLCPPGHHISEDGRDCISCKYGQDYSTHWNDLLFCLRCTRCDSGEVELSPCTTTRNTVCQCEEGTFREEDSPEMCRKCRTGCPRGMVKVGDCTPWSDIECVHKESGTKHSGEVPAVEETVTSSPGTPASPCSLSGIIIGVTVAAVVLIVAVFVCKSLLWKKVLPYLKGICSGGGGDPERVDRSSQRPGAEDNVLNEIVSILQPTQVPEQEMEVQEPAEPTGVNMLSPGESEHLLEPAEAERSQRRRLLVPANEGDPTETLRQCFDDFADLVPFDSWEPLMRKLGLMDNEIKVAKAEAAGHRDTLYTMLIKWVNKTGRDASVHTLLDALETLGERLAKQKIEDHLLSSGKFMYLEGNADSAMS

Structure (SMILES) | activity [1] [%] | activity [2] [%]
CCCCCCCN(C(=O)CCl)c1cccc(C)c1 | 99 | 99
Clc1ccc(-n2ncc3c(N4CCCC4)ncnc32)cc1 | 66.2 | 53.2
O=C(CCl)N1c2ccccc2CCc2ccccc21 | 99.8 | 99.7
CCCC(=O)Nc1ccc(-c2csc(N/N=C\c3ccncc3)n2)cc1 | 61.5 | 65.6
COc1ccc(C2C(C(=O)N3CCN(c4ccccc4)CC3)c3ccccc3C(=O)N2C)cc1OC (centres undefined) | 71.8 | 64.5
CCCn1c(C)cc(C(=O)COC(=O)c2cc(=O)[nH]c3ccccc23)c1C | 61.2 | 59.1
O=C(N/N=C/c1cccs1)c1ccc2c(c1)OCO2 | 71.7 | 66
Cc1onc(C(=O)N2CCC(Cc3ccccc3)CC2)c1[N+](=O)[O-] | 97.8 | 98.1
COc1ccc(C2NN=C(c3ccc(C)cc3)S2)cc1OC (centres undefined) | 60 | 55
CCOC(=O)c1sc2nc(-c3cccnc3)ccc2c1N | 56 | 49.2
O=C(Nc1ccc(N2CCN(C(=O)c3ccccc3)CC2)cc1)c1cc2ccccc2o1 | 70.8 | 50.3
Cc1nc2c(-c3ccc(F)cc3)cnn2c(N)c1-c1ccccc1 | 88.4 | 86.9
O=C(N/N=C/c1ccccc1[N+](=O)[O-])c1ccc2c(c1)OCCO2 | 95.4 | 94.5
CCCCCc1c(-c2ccc(OC)c(OC)c2)ncn1CCc1ccccc1OC | 22.7 | 30.2
COc1ccc(C(=O)N/N=C/c2cccnc2)cc1 | 34.2 | 40
O=C(c1ccccc1)n1c(=S)nc2ccccn21 | 86.2 | 85.5
O=C(Nc1ccc2[nH]ccc2c1)c1ccccc1 | 81.1 | 75.3
CC1=C(C(=O)Nc2ccccc2)C(c2ccc(C)cc2)N=C(Nc2nc3ccccc3o2)N1 (centres undefined) | 41 | 76
Cc1nnc(SCC(=O)Nc2ccc(-c3nc4ccccc4s3)cc2)s1 | 51.9 | 33.7
Cc1ccc(Cn2ccsc2=NC(=O)CCl)cc1 | 99.2 | 99
Cc1cccc(/C=N/Nc2nncc3ccccc23)c1 | 80.9 | 69.2
NC(Cc1ccc(C(F)(F)F)cc1)c1csc(NC(=O)Nc2ccccc2Oc2ccccc2)n1 (centres undefined) | 75.1 | 93.7
COc1ccccc1/C=C/C1(C(=O)NC2CCCC2)CC(=O)N1c1ccc(F)cc1 (centres undefined) | 98 | 98.1
COc1cc(NC(=O)Nc2nc(C(N)Cc3ccc(C(F)(F)F)cc3)cs2)cc(OC)c1OC (centres undefined) | 29.9 | 74.6
CN1CCN(c2ccc3sc(-n4ccc5ccccc54)nc3c2)CC1 | 76.2 | 64.5

Structure (SMILES) | activity [1] [%] | activity [2] [%]
C=C1CC(COc2cc(=O)oc3ccccc23)(c2ccccc2)OC1=O (centres undefined) | 89.5 | 96.5
Cc1cc(N2CCOCC2)n2ncc(-c3ccccc3)c2n1 | 66.8 | 52.8
Cc1ccc(N2Cc3ccccc3C2=O)cc1 | 64.7 | 59.3
O=c1c2[nH]c3ccccc3c2ncn1C1CCCCC1 | 75.2 | 74.8
COc1ccccc1C=NN=C(NN=Cc1ccccc1OC)NN=Cc1ccccc1OC | 78 | 65.6
CCCn1c(C)cc(C(=O)COC(=O)c2ccc[nH]c2=O)c1C | 49 | 49.6
O=S(=O)(c1ccccc1)c1nnn2c1nc(NC1CCN(Cc3ccccc3)CC1)c1ccccc12 | 97.9 | 48.9
Clc1ccc(-c2nc(-c3ccccn3)no2)cc1Cl | 77.5 | 74.5
C#CC(=O)N(c1ccc(OC)c(OC)c1)C(C(=O)NC1CCCC1)c1cccs1 (centres undefined) | 99.3 | 99.5
CC(C)c1ccc(-n2c(-c3ccccc3)c[n+]3c2CCc2ccccc2-3)cc1 | 77 | 75.5
COc1cccc(C(=O)/C=C2\Sc3ccccc3N2C)c1 | 56.7 | 29.4
OC(c1ccccc1)(c1ccccc1)C1CCN(CCCOc2ccc3c(c2)CCCC3)CC1 | 38 | 48.9
COc1ccc(C(=O)Nc2cc(C)on2)cc1 | 49.3 | 38.6
CCc1nnc(NC(=O)CSc2nc3c(cc2C#N)CCCC3)s1 | 62.8 | 72.3
Oc1cccc(/C=N/Nc2cccc3cccnc23)c1 | 48.6 | 34.2
COc1ccc(C2=NN(C(=O)COC(=O)c3ccc(S(C)(=O)=O)c([N+](=O)[O-])c3)C(c3ccco3)C2)cc1 (centres undefined) | 92.5 | 98.5
Cc1cccc2sc(NNC(=O)c3ccc(S(=O)(=O)N4CC(C)CC(C)C4)cc3)nc12 (centres undefined) | 55.6 | 49.8
COc1nn(-c2ccccc2)c(=O)c(Cl)c1Cl | 92.3 | 96.3
Cc1oc(-c2nc3ccccc3n2C)cc1C(=O)c1ccccc1 | 81.4 | 81
CSc1ccc(C2NC(=O)c3ccccc3N2)cc1 (centres undefined) | 31.3 | 45.8
Cc1cc(NC(=O)c2ccc3c(c2)OCO3)no1 | 46.2 | 48.3
O=C(Nc1ccc2c(c1)OCCO2)Nc1ccc2c(c1)OCO2 | 81.4 | 79.5
COc1ccc2c(n1)Sc1nc3ccccc3nc1N2 | 4.47 | 4.42
CCOC(=O)c1cccc(NC(=O)/C=C/c2ccc3c(c2)OCO3)c1 | 78.9 | 78.7
O=C(CCl)N=c1sccn1Cc1ccccc1Cl | 99.6 | 98.9

Structure (SMILES) | activity [1] [%] | activity [2] [%]
COc1ccc(/C=C2\Oc3ccccc3C2=O)cc1 | 76.7 | 74.3
CCOC(=O)c1cc([N+](=O)[O-])cc([N+](=O)[O-])c1Sc1ncnc2nc[nH]c12 | 51.5 | 71.2
N=c1cc(C2(O)CCCCC2)n2c(nc3ccccc32)s1 | 93.5 | 89
Cc1ccc(-c2nc(NC(=O)c3nn(C)cc3[N+](=O)[O-])sc2C)cc1 | 97.6 | 99.3
CCOc1ccc(OCC)c(NC(=O)C2CCN(c3nn4c(=O)cc(C)nc4s3)CC2)c1 | 82 | 81.3
CSc1ccc(NC(=O)Nc2cc(C)ccn2)cc1 | 52.8 | 35.7
Cc1cc(C(=O)COC(=O)c2cccn2C)c(C)n1Cc1ccco1 | 54.5 | 39.2
CCN(CC)S(=O)(=O)c1cccc(NC(=O)Nc2cccc(C(F)(F)F)c2)c1 | 78.2 | 53
O=C(Nc1ccc(N2CCN(C(=O)c3cccs3)CC2)cc1)c1ccc([N+](=O)[O-])o1 | 86.7 | 99.8
COc1cccc2sc3ccc(C#CC4(O)CCCCC4)cc3c(=O)c12 | 46.1 | 45.8
Cc1cccnc1Nc1nc(-c2ccccn2)cs1 | 38.4 | 63.1
c1csc(-c2nnc(-c3ccc(N4CCOCC4)cc3)o2)c1 | 56.9 | 54.2
Cc1ccc(-c2nc(N/N=C/c3ccncc3)c3ccccc3n2)cc1 | 98 | 96.7
COc1ccc(/C(N)=N/OC(=O)c2ccc3c(c2)OCO3)cc1OC | 94.2 | 95.1
OCC1OC(n2cnc3c(SCc4ccccc4)ncnc32)C(O)C1O (centres undefined) | 59.9 | 67.1
O=C(Nc1ccc2nc3n(c(=O)c2c1)CCCCC3)c1c(F)ccc([N+](=O)[O-])c1F | 72.9 | 52.3
C=C1CCc2c([nH]c3ccc(OCC(C)C)cc23)C1=O | 91.8 | 99.2
O=C(Nc1ccccc1C(=O)N/N=C/c1ccncc1)c1ccccc1 | 91.7 | 87.5
CCc1cc2c(COC(=O)CCNS(=O)(=O)c3cccc(C(F)(F)F)c3)cc(=O)oc2cc1O | 23.9 | 3.52
Cc1cccc(NC(=O)CCc2ccc(N3C(N)=NC(N)=NC3(C)C)cc2)c1 | 81.3 | 80.4
Cc1ccc(-c2cc(C(=O)N/N=C/c3ccc([N+](=O)[O-])o3)c3ccccc3n2)o1 | 83.8 | 73.7
O=C1c2cccc3c([N+](=O)[O-])ccc(c23)C(=O)N1c1ccccn1 | 91.4 | 99.4
COc1ccc(C(=O)Nc2cccc(OC)c2)cc1 | 56.9 | 53.9
CS/C(Nc1cc(Cl)ccc1Cl)=C(/C#N)C(=O)c1ccco1 | 60.1 | 65.6
CC(C)CC(N)c1csc(NC(=O)c2cc(C(C)(C)C)nn2Cc2ccccc2)n1 (centres undefined) | 70 | 92.4

Structure (SMILES) | activity [1] [%] | activity [2] [%]
Cc1cc(N/N=C\c2ccccc2)nc(-c2ccccc2O)n1 | 41.2 | 24.4
Nc1nc2ccccc2n1C(=O)c1ccccc1 | 87.9 | 85.9
C=CCNc1ncnc2c1ncn2C1OC(CO)C(O)C1O (centres undefined) | 46.8 | 60.6
O=C(CCl)N1c2ccccc2SCC1c1ccccc1 (centres undefined) | 99.4 | 98.9
FC(F)(F)c1cc(Cl)c2nc(-c3ccccc3)cn2c1 | 65 | 76.1
COc1cccc(C=Cc2nccc3ccccc23)c1OC | 69.2 | 67.1
O=C(COc1ccccc1)Nc1cccc(-c2ccc(N3CCOCC3)nn2)c1 | 72.7 | 77.8
O=c1c2ccccc2oc2ccc(NCCCn3ccnc3)cc12 | 44 | 30.3
N/C(Cc1ccc(Cl)c(Cl)c1)=N\OC(=O)c1cccs1 | 49.6 | 39.5
O=C(Cc1ccsc1-c1ccccc1)NO | 73.4 | 72.3
CCOc1ccc(-n2c(SCC(N)=O)nc3c([nH]c4ccccc43)c2=O)cc1 | 59.4 | 56.5
CCN1CCN(c2ccc(S(=O)(=O)N3CCCCC3)cc2NC(=O)/C=C/c2ccc(OC(F)F)cc2)CC1 | 3.5 | 5.28
COc1cc(OC)nc(Nc2nc(C(N)Cc3ccc(C(F)(F)F)cc3)cs2)n1 (centres undefined) | 33.2 | 77.7
O=C1CCC(=O)N1c1ccc(-c2nc3ccccc3s2)cc1 | 76.8 | 41
CCC1CCCCN1Cc1nc(Cc2ccccc2Cl)no1 (centres undefined) | -9.55 | -33.1
CCCc1cc(=O)[nH]c(SCC(=O)Nc2sc(C(N)=O)c(C)c2C(=O)OCCOC)n1 | 84.6 | 86.4
Cc1cc(/C(N)=N/OC(=O)c2ccccc2Cl)no1 | 63.5 | 68.1
Brc1ccc(-c2nc(N/N=C/c3cccnc3)c3ccccc3n2)cc1 | 93.5 | 89.7
COc1cc(SC)ccc1C(=O)Nc1nccs1 | 83.3 | 84.3
Cc1ccc(C(=O)Nc2ncc(C)s2)s1 | 80.2 | 79
O=C(Nc1ccc(Cl)cc1)Nc1ccccc1C(=O)O | 58.3 | 45.1
O=C(Nc1cccc(O)c1)c1cc(-c2ccccc2Cl)on1 | 82.2 | 78
